This passage reports composite z-score and z-score results from PubChem BioAssay.

The test system of experiment [1] is Human papillomavirus type 1a protein E7 (residues 44-93). As to the kind of experiment: small molecules binding HPV E7 44-93 – biochemical, small-molecule microarray, residues 44-93, 635 nm fluorescence, primary screen (AID 1108).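 Note: E7 fragment applied at 1 µg/mL in TBST for 1 h at 4 C; score combines spot fluorescence with its signal to noise ratio.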 Conditions: fluorescence 635 nm, higher = more signal.
The nature of experiment [2]: hepatitis C replication reporter changes, two-sided – Huh7 cells, luciferase reporter, HCV replication inhibitor project, primary screen (AID 1109).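 Note: huh7 hepatoma cells harbouring a luciferase neomycin HCV replicon reporter; luciferase luminescence as measure of HCV replicon replication; test concentration not given here.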 Conditions: Huh7 HCV replicon luciferase reporter, 48 h; higher = more signal. In general terms: A reporter such as luciferase makes a cellular process visible.
Experiment [3] concerns the target Left-right determination factor 2 (Homo sapiens) (UniProt O00292). Description: small molecules binding LEFTY2 protein – biochemical, small-molecule microarray, 635 nm fluorescence scan, primary screen (AID 1110). Conditions: higher = more signal.
In experiment [4] the target is Calmodulin-1 (Homo sapiens) (UniProt P0DP23). As to the kind of experiment: small molecules binding calmodulin-1 with EGTA – biochemical, small-molecule microarray, Cy5-labelled CALM1, profiling panel (AID 1111).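 Note: labelled calmodulin applied in Tris saline Tween buffer holding calcium plus EGTA and DTT.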 The conditions noted are these: Cy5-CALM1 binding fluorescence, higher = more signal.
Experiment [5] shares this target. Description: small molecules binding Ca-loaded calmodulin-1 – biochemical, small-molecule microarray, Cy5-labelled CALM1, plus calcium, artefact control for SMM control-protein annotation, profiling panel (AID 1112).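 Note: score merges spot fluorescence with signal to noise from triplicate slides.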 The conditions noted are these: Cy5-CALM1 binding fluorescence, higher = more signal.
Experiment [6] is described as follows: probe aWnt5a binding to arrayed compounds – biochemical, biotinylated probe, 635/667 nm fluorescence, primary screen (AID 1113).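 Note: score merges 667 nm fluorescence intensity with signal-to-noise per printed feature.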 The conditions noted are these: small-molecule microarray, higher = more signal.
Experiment [7] is described as follows: probe aShh binding to arrayed compounds – biochemical, biotinylated probe, 635/667 nm fluorescence, primary screen (AID 1114).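 Note: probe is biotin-labelled aShh protein from a stem cell growth factor screen; measures binding of labelled protein to compounds printed on the slide; score merges feature fluorescence at 667 nm with signal-to-noise.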 Conditions: small-molecule microarray, higher = more signal.
A short description of experiment [8]: probe aNog binding to arrayed compounds – biochemical, biotinylated probe, 635/667 nm fluorescence, primary screen (AID 1115).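 Note: probe is biotinylated aNog protein used at 0.15 µg/mL for 1 h at 4 C; z-score combines 667 nm fluorescence of each spot with its signal to noise.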 The conditions noted are these: small-molecule microarray, higher = more signal.
Experiment [9] has as its target Torsin-1A-interacting protein 1 (Homo sapiens) (UniProt Q5JTV8). Description: compound microarray binding of lysate hLAP1 – cell lysate, small-molecule microarray, COS7 lysate, 635/667 nm fluorescence, primary screen (AID 1116). The conditions noted are these: 635 nm fluorescence, higher = more signal.
Experiment [10] concerns the target Alpha-bungarotoxin (Bungarus multicinctus) (UniProt P60615). Description: compounds binding labelled alpha-BTX control protein – biochemical, small-molecule microarray, Alexa647 label, 635/667 nm fluorescence, artefact control for SMM control protein annotation, profiling panel (AID 1117). Conditions: alpha-BTX-A647 binding fluorescence, higher = more signal.

Sequence of Left-right determination factor 2 (Homo sapiens) (O00292 whole entry, looked up): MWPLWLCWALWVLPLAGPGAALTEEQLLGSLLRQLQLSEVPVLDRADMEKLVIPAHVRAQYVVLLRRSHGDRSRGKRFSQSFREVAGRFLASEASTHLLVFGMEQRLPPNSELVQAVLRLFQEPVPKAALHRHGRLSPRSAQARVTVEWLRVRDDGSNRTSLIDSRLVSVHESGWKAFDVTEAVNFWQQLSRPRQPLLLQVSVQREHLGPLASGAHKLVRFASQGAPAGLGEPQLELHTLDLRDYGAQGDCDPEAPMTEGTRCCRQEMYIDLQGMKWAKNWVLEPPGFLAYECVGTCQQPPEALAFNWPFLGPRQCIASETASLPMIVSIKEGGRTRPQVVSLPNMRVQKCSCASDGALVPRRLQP
Sequence of Alpha-bungarotoxin (Bungarus multicinctus) (P60615 whole entry, looked up): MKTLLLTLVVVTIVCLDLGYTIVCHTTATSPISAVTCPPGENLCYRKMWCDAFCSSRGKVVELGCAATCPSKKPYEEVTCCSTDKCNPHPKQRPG
Sequence of Torsin-1A-interacting protein 1 (Homo sapiens) (Q5JTV8 whole entry, looked up): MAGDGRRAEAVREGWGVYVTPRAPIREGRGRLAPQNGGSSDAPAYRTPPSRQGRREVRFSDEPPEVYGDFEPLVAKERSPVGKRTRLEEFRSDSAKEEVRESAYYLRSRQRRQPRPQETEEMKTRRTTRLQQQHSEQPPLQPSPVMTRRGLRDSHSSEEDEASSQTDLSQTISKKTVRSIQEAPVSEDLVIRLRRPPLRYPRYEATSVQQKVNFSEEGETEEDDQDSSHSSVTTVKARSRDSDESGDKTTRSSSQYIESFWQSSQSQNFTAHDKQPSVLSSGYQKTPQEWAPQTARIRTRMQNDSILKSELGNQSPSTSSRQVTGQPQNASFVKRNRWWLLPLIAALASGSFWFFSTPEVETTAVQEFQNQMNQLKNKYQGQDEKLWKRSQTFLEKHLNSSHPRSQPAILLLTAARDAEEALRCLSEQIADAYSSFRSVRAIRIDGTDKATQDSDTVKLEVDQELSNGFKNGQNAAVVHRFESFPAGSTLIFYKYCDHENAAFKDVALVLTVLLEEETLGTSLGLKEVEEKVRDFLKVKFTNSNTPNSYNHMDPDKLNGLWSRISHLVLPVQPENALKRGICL

Regarding `CC(C)c1ccc(NN2C(C(O)C3CCCCC3)C=CC3C(=O)N(c4ccccc4)C(=O)C32)cc1` (stereo not given), the composite z-score in [1] is 0.324; in experiment [3], 0.176; in experiment [4] it was 2.23; in experiment [5], 0.842; in [6], 0.0219; in experiment [7], -0.144. Further, the composite z-score in experiment [8] amounted to 0.302; in experiment [9] it was 0.678; in experiment [10], 1.9. Moreover, in experiment [2], the z-score is -0.482.
`O=C1OCC=C[C@H]2OC34C=CCN(Cn5nnc6ccccc65)C(=O)[C@H]3N(CCO)C(=O)[C@@H]4[C@@H]12` (stereo not given in full): the composite z-score in experiment [1] is 0.316; in experiment [3], -1.41; in experiment [4], -0.157; in [5] it was 0.62; in experiment [6], -0.148; in [7] it was -0.0192. The composite z-score in experiment [8] was 0.0963; in experiment [9] it was -0.0193; in experiment [10] it was -2.05. The compound also registered a z-score in [2] of -0.105.
For `COCCCNC(=O)[C@@]1(Cc2ccccc2I)c2ccccc2C(=O)N(C2CCCCC2)[C@H]1c1ccc(CO)cc1`, the composite z-score in experiment [1] is 1.13; in [3], -0.418; in [4] it was 0.634; in experiment [5], 0.305; in experiment [6] it was -0.0061; in experiment [7], 0.313. Also, the results for the composite z-score in [8], in [9] and in experiment [10] were -0.417, 1.57 and 1.19, respectively. Besides, the z-score in experiment [2] was -1.45.
Regarding `COc1ccc([Si](C)(C)[C@@H]2[C@@H](CC(=O)N3CCC[C@H]3CO)O[C@]3(C(=O)N(Cc4cccc(N5C(=O)c6cccc7cccc5c67)c4)c4ccccc43)[C@H]2C)cc1`, the composite z-score in experiment [1] was 1.29; in [3], 0.456; in [4], 1.15; in experiment [5] it was -0.226; in [6] it was -0.108; in [7], -0.0793. Moreover, the composite z-score in [8] was -0.458; in experiment [9], 2.23; in experiment [10], 0.669. For the same compound, the z-score in experiment [2] was -2.11.
Take `O=C1c2ccccc2[C@@]2(Cc3ccccc3N(CC(F)(F)F)C2=O)[C@H](c2ccc(CO)cc2)N1Cc1ccccc1`: the composite z-score in experiment [1] is -0.143; in experiment [3], 0.2; in experiment [4], -0.469; in experiment [5], 0.457; in experiment [6] it was 0.0371; in [7] it was 0.0178. Also, the results for the composite z-score in experiment [8], in [9] and in [10] were -0.238, -0.131 and -0.0056, respectively. The z-score in [2] is -1.22.
Regarding `CC(C)(C)OC(=O)CC[C@@]1(C(N)=O)N=C(c2ccc(OCCCO)cc2)O[C@@H]1c1ccccc1CN=[N+]=[N-]`, the composite z-score in experiment [1] is 1.35; in experiment [3], -0.0243; in experiment [4], 2.47; in experiment [5], 1.9; in experiment [6] it was 0.188; in [7], 0.553. The figures for the composite z-score in experiment [8], in experiment [9] and in [10] were 1.52, 1.48 and 2.58, respectively. This compound displayed a z-score in [2] of 0.0506.
In the case of `COc1cccc(C)c1NC(=O)O[C@H]1[C@H](OC(=O)Nc2ccccc2-c2ccccc2)[C@@H](OC(=O)Nc2ccccc2-c2ccccc2)[C@@H](OC)O[C@@H]1CO`, the composite z-score in [1] is 1.52; in experiment [3] it was 0.49; in [4] it was 1.75; in [5], -0.136; in experiment [6] it was -0.0325; in experiment [7], -0.0211. For the same compound, the composite z-score in [8] amounted to 1.08; in experiment [9] it was 0.809; in [10], 0.949. Further, the z-score in experiment [2] is -3.72.
Consider `COc1ccc(NN2C(C(O)c3ccccc3)C=CC3C(=O)N(C4CCCCC4)C(=O)C32)cc1` (stereo not given), for which the composite z-score in experiment [1] was 1.45; in experiment [3], 0.395; in experiment [4] it was 1.38; in experiment [5] it was -0.15; in experiment [6], 0.0974; in [7], 0.13. In addition, the results for the composite z-score in [8], in experiment [9] and in [10] were 0.908, 0.644 and 1.13, respectively. In [2], this compound showed a z-score of -0.888.
Turning to `COC(=O)C1=CC(c2ccc(CO)cc2)=CC(C2CC2)N(Cc2cc3c(cc2Br)OCO3)C=C1C(=O)OC` (stereo not given), the composite z-score in experiment [1] stood at 1.32; in [3], 0.568; in [4] it was 2.06; in experiment [5], 0.631; in [6], 0.0251; in experiment [7] it was 0.254. The composite z-score in experiment [8] was found to be 0.564; in experiment [9], 2.15; in experiment [10], 2.47. In addition, the z-score in experiment [2] was -1.41.
On to `COc1ccc([Si](C)(C)[C@H]2[C@H](CCO)O[C@@]3(C(=O)N(Cc4ccccc4)c4ccc(NC(=O)[C@H](C)O)cc43)[C@@H]2C)cc1`, for which the composite z-score is 1.37 in [1]; 0.424 in [3]; 0.362 in experiment [4]; 0.195 in experiment [5]; 0.026 in experiment [6]; -0.138 in experiment [7]. Further, the composite z-score in [8] is 0.514; in experiment [9], 0.795; in experiment [10], 0.627. The same compound returned a z-score in experiment [2] of -5.05.
